Screens from PubChem BioAssay.
Compounds with a hit are over-represented: about 3% of the library has one in this group of screens.
Mtb FBA inh: Mtb fructose-bisphosphate aldolase inhibition | inhibition, % at 1 µM | purified M. tuberculosis FBA, fluorescence read-out | P9WQA3 | AID 588726 | actives 2.3% (n = 360,000);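 note: 0% = vehicle and 100% = reference inhibitor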
Target sequence (P9WQA3 whole entry, looked up): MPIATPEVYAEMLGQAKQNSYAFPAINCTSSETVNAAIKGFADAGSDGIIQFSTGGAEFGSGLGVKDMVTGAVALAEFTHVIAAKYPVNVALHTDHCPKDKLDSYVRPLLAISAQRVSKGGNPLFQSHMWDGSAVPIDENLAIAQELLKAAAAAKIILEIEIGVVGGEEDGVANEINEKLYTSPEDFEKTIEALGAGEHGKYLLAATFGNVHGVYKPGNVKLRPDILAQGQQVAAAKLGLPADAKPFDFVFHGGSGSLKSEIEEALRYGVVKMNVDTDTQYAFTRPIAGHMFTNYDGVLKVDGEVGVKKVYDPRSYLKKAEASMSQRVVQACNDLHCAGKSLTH
BioA inh: blocks M. tuberculosis BioA enzyme activity; purified M. tuberculosis BioA enzyme, plate reader; inhibition, % at 9.99 µM; actives 0.096% (n = 360,000); AID 602481; in the data active = inhibition above about 40%
GDH-TPI counter-1: GDH-TPI coupled enzyme inhibition counter-screen. inhibition, % at 4.8 µM. GDH-TPI coupled enzyme counterscreen, NADH absorbance. AID 588335. actives 1.2% (n = 360,000); in the data active = inhibition above about 30%;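 note: 0% = DMSO wells and 100% = wells lacking the enzyme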
BH1578 lux ind: induces V. cholerae light production without autoinducers; activation, % at 18.7 µM; actives 0.16% (n = 350,000); V. cholerae BH1578 lux reporter, luminescence, 6 h; in the data active = activation mostly above about 9.7%, no sharp cut-off
Mtb FBA inh conf: Mtb FBA inhibition, confirmed. shares compounds with Mtb FBA inh. purified M. tuberculosis FBA, fluorescence read-out. inhibition, % at 1 µM. actives 78% (n = 5,600). AID 651616;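 note: 0% = vehicle wells and 100% = reference inhibitor wells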
GDH-TPI counter-2: counter-screen for M. tuberculosis FBA inhibitors: GDH-TPI coupled enzyme inhibition; actives 81% (n = 5,600); GDH-TPI coupled enzyme counterscreen, fluorescence; inhibition, % at 1 µM; shares compounds with Mtb FBA inh; in the data active = inhibition above about 10%
* hit, by the source's call. Cut-off read from the data, not from the text of the source, unless noted: active = inhibition above about 27%; inactive = the rest.

`O=C(NCC(F)(F)F)Nc1ccccn1` gave Mtb FBA inh 1.9, BioA inh -0.3, GDH-TPI counter-1 -7.7 and BH1578 lux ind 1.8.
O=C(Nc1nccs1)c1cc2c(s1)-c1ccccc1OC2 was read as Mtb FBA inh 28.4*, BioA inh -2.2, GDH-TPI counter-1 27.2, BH1578 lux ind 0.7, Mtb FBA inh conf 141.9* and GDH-TPI counter-2 116.1*.
For N#Cc1nc(-c2ccco2)oc1N1CCOCC1 the results were Mtb FBA inh 82.1*, BioA inh -0.2, GDH-TPI counter-1 10.1, BH1578 lux ind -2.5, Mtb FBA inh conf 198.3* and GDH-TPI counter-2 160.0*.
For O=C(C[C@H]1CC[C@H]2[C@@H](COC[C@@H](O)CN2S(=O)(=O)c2cccc(F)c2)O1)NCc1ccc2c(c1)OCO2 the results were BioA inh -0.2.
For COc1ccccc1-c1cn(CC[C@@H]2CC[C@H](NC(=O)C3CC3)[C@@H](CO)O2)nn1 the results were BioA inh 0.4.
For Cc1cc([N+](=O)[O-])c(C)cc1-c1ccc(/C=N/n2cnnc2)o1 the results were Mtb FBA inh -2.5, BioA inh -1.4, GDH-TPI counter-1 20.0 and BH1578 lux ind 0.8.
O=c1c2ccccc2c(/C=N/c2n[nH]c(CCCO)n2)c(O)n1-c1ccccc1Cl was read as Mtb FBA inh 30.3*, GDH-TPI counter-1 8.2, BH1578 lux ind inactive, Mtb FBA inh conf 73.4* and GDH-TPI counter-2 57.4*.
Cc1ccccc1N(C(=O)c1snc(C(N)=O)c1N)C(C(=O)NCC1CCCO1)c1ccc(F)cc1 (centres undefined) was read as Mtb FBA inh 54.8*, GDH-TPI counter-1 0.0, BH1578 lux ind -0.2, Mtb FBA inh conf 3.5 and GDH-TPI counter-2 0.0.
Screening O=C(c1cc2c(s1)-c1ccccc1OC2)N1CCc2ccccc2C1 returned Mtb FBA inh 24.8, BioA inh 0.7, GDH-TPI counter-1 0.9 and BH1578 lux ind -0.3.
CSc1ccc(/C=C/C(=O)OCC(=O)NC2CC2)cc1 was read as Mtb FBA inh 46.5*, BioA inh -0.6, GDH-TPI counter-1 24.5, BH1578 lux ind 0.7, Mtb FBA inh conf 95.1* and GDH-TPI counter-2 67.6*.
`C=C(C)COc1ccc2c(C)c(CC(=O)OC)c(=O)oc2c1C` gave Mtb FBA inh 89.0*, BioA inh -0.8, GDH-TPI counter-1 30.1, BH1578 lux ind inactive, Mtb FBA inh conf 76.1* and GDH-TPI counter-2 62.3*.
`Cc1cccn2c(=O)c3cc(C(=O)N4CCN(C(=O)c5ccco5)CC4)n(C)c3nc12` gave Mtb FBA inh 81.5*, BioA inh 0.3, GDH-TPI counter-1 25.8, BH1578 lux ind inactive, Mtb FBA inh conf active and GDH-TPI counter-2 active.
`CCCSc1nnc(NC(=O)c2sc3nc(-c4cccs4)ccc3c2N)s1` gave Mtb FBA inh 43.2*, GDH-TPI counter-1 36.5*, BH1578 lux ind -0.7, Mtb FBA inh conf 153.4* and GDH-TPI counter-2 115.6*.
`COc1ccc(NC(=O)N(C)C[C@H]2Oc3c(NC(=O)C4CCOCC4)cccc3C(=O)N([C@@H](C)CO)C[C@H]2C)cc1` gave BioA inh 0.6.
For Cc1cc(=O)oc2cc(NC(=O)COc3cccc(C(F)(F)F)c3)ccc12 the results were Mtb FBA inh 41.5*, BioA inh -1.1, GDH-TPI counter-1 15.7, BH1578 lux ind -0.4, Mtb FBA inh conf 70.6* and GDH-TPI counter-2 49.7*.
O=C1c2ccccc2NC(c2ccc(O)cc2)N1c1ccccc1 (centres undefined) was read as Mtb FBA inh 14.6, BioA inh -1.0, GDH-TPI counter-1 6.2 and BH1578 lux ind inactive.
Screening COc1ccc(-c2c(C#Cc3ccsc3)c3cc(-c4ccc5c(c4)OCO5)ccc3n2C)cc1 returned Mtb FBA inh 2.6, BioA inh -2.8, GDH-TPI counter-1 11.4 and BH1578 lux ind inactive.
O=C(C[C@@H]1C=C[C@H](NC(=O)NC2CCCCC2)[C@H](CO)O1)NCc1ccccc1 was read as BioA inh 1.9.
`Cc1oc2cc(O)ccc2c(=O)c1Oc1ccccc1Br` gave Mtb FBA inh 95.6*, BioA inh 1.6, GDH-TPI counter-1 17.8, BH1578 lux ind inactive, Mtb FBA inh conf 5.9 and GDH-TPI counter-2 -0.8.
